# Records with an inconclusive call do not appear. Where a call stands in place of a potency, no number is given. A number with no mark means an inactive call. Calls of active or inactive are those of the source. Calls follow the shape of the dose curve; as a rule, active = well fitted curve in the direction sought with a large enough effect; inconclusive = small, poorly fitted or top-dose-only effect, or another doubt; inactive = no such curve, though single readings can be large; an effect the other way counts as inactive or inconclusive.
# Tests used:
# [1] = test system: C33A; test: Primary qHTS to identify gynecologic anti-cancer compounds using libraries of approved drugs and bioactive compounds (AID 1345084); settings: Gynecologic cancer cell panel viability, ATPlite luminescence, 48 h; series mostly up to 57.5 µM; also: nearly all actives have a fitted effect of over 55% in size
# How it was run: (§1)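 Cells, 1,000 per well, were allowed to settle for 16 h at 37 C before compound addition. Five concentrations were tested for 48 h, and viability was read by ATPlite luminescence after 15 min at room temperature.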
# [2] = test system: CASKI; test: as above; settings: Gynecologic cancer cell panel viability, ATPlite luminescence, 48 h; series mostly up to 57.5 µM
# How it was run: as §1
# [3] = test system: Es-2; test: as above; settings: Gynecologic cancer cell panel viability, ATPlite luminescence, 48 h; series mostly up to 57.5 µM
# How it was run: as §1
# [4] = test system: HeLa; test: as above; settings: Gynecologic cancer cell panel viability, ATPlite luminescence, 48 h; series mostly up to 57.5 µM
# How it was run: as §1
# [5] = test system: Hek293T; test: as above; settings: Gynecologic cancer cell panel viability, ATPlite luminescence, 48 h, control line for the selectivity index; series mostly up to 57.5 µM
# How it was run: as §1
# [6] = test system: JEG-3; test: as above; settings: Gynecologic cancer cell panel viability, ATPlite luminescence, 48 h; series mostly up to 57.5 µM
# How it was run: as §1
# [7] = test system: OV90; test: as above; settings: Gynecologic cancer cell panel viability, ATPlite luminescence, 48 h; series mostly up to 57.5 µM
# How it was run: as §1
# [8] = test system: PA-1; test: as above; settings: Gynecologic cancer cell panel viability, ATPlite luminescence, 48 h; series mostly up to 57.5 µM
# How it was run: as §1
# [9] = test system: SKOV3; test: as above; settings: Gynecologic cancer cell panel viability, ATPlite luminescence, 48 h; series mostly up to 57.5 µM
# How it was run: as §1
# [10] = test system: Tov-21-G; test: as above; settings: Gynecologic cancer cell panel viability, ATPlite luminescence, 48 h; series mostly up to 57.5 µM
# How it was run: as §1
# [11] = test system: Tov112D; test: as above; settings: Gynecologic cancer cell panel viability, ATPlite luminescence, 48 h; series mostly up to 57.5 µM
# How it was run: as §1
# [12] = qHTS assay to identify inhibitors of the type 1 interferon - major histocompatibility complex class I in skeletal muscle: Counter screen cell viability and HiBit confirmation (AID 1347412); settings: iHSKM muscle cells + IFN-b, HiBiT or CellTiter-Glo, 24 h; for Potency: HiBiT; as to all read-outs here: nearly all actives have a fitted effect of over 60% in size
# How it was run: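 Human myoblast knock-in line, 4.0 ng/ml IFN-beta stimulation, 24 h compound treatment. Endpoints: HiBiT lytic luminescence (HLA-B level) and CellTiter Glo (ATP). Dosing 12 concentrations, 3-fold steps, 46 uM highest final.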
# Potency is read from the fitted curve at half-maximal effect.
SMILES,Potency [1],Potency [2],Potency [3],Potency [4],Potency [5],Potency [6],Potency [7],Potency [8],Potency [9],Potency [10],Potency [11],Potency [12],"activity change, negative = inhibition ([12]; Viability, at 45.9 µM (top of the series)) [%]"
COc1cc2c(c(OC)c1CC=C(C)C)C[C@H](c1ccc(O)cc1O)CO2,inactive,inactive,inactive,inactive,inactive,inactive,inactive,inactive,inactive,inactive,inactive,–,–
CC/C=C/CC1=C(CCCCC(CCC(=O)O)OC(C)=O)CCC1=O (stereo not given),inactive,inactive,inactive,inactive,inactive,inactive,inactive,inactive,–,inactive,inactive,–,–
Cc1cc(C)c(CNC(=O)c2cc(-c3ccc(CN4CCOCC4)cc3)cc3c2cnn3C2CCCC2)c(=O)[nH]1,inactive,inactive,inactive,inactive,inactive,inactive,inactive,inactive,–,inactive,inactive,–,–
Cc1cccc(C)c1-n1c(=O)c2cnc(Nc3ccc(N4CCN(C)CC4)cc3)nc2n2c3ccccc3nc12,2.82 µM (active),14.1 µM (active),3.55 µM (active),6.31 µM (active),3.55 µM (active),12.6 µM (active),12.6 µM (active),7.94 µM (active),–,0.398 µM (active),8.91 µM (active),–,–
C=C1C(OC2OCC(O)C(O)C2O)CC2C(C)(C)C(O)CCC2(C)C1CC/C(C)=C\CO (stereo not given),inactive,inactive,inactive,inactive,inactive,inactive,inactive,inactive,inactive,inactive,inactive,–,–
COc1nc2sc(C(=O)NC3CC3)c(N)c2c(C)c1Cl,inactive,inactive,inactive,inactive,inactive,inactive,inactive,inactive,–,inactive,inactive,–,–
C[C@@H]1[C@H]2[C@H](O[C@@H]3O[C@H](CO)[C@@H](O)[C@H](O)[C@H]3O)OC=C(C(=O)O)[C@H]2C[C@@H]1O,inactive,inactive,inactive,inactive,inactive,inactive,inactive,inactive,inactive,inactive,inactive,–,–
CC[C@H](CO)Nc1nc(NCc2ccc(-c3ccccn3)cc2)c2ncn(C(C)C)c2n1,1.26 µM (active),2.51 µM (active),0.794 µM (active),3.16 µM (active),–,–,–,1 µM (active),–,–,1.78 µM (active),–,–
O=C(c1cccc(Cl)c1F)N1CCN(Cc2cccc(Nc3nccs3)n2)CC1,inactive,–,inactive,1 µM (active),–,inactive,inactive,–,–,–,0.891 µM (active),–,–
Cc1ccccc1-n1c([C@H](C)Nc2nc(N)nc3nc[nH]c23)nc2cccc(C)c2c1=O,inactive,31.6 µM (active),–,–,inactive,–,inactive,–,inactive,–,inactive,–,–
Cc1cnc(NC(=O)Nc2cc(Br)c(C)cc2OCC2CNCCO2)cn1 (stereo not given),inactive,inactive,–,–,8.91 µM (active),inactive,–,inactive,10 µM (active),–,inactive,–,–
Cc1cc(Nc2cc(N3CCN(C)CC3)nc(/C=C/c3ccccc3)n2)n[nH]1,28.2 µM (active),3.55 µM (active),inactive,–,–,–,–,2.51 µM (active),–,–,–,11.1 µM (active),–
CC1COC(Nc2ccc3ncnc(Nc4ccc(OCc5nccs5)c(Cl)c4)c3c2)=N1 (stereo not given),inactive,–,inactive,inactive,–,inactive,–,inactive,15.8 µM (active),–,–,–,–
Cc1ccc([N+](=O)[O-])cc1S(=O)(=O)N(C)/N=C/c1cnc2ccc(Br)cn12,0.316 µM (active),0.316 µM (active),0.398 µM (active),0.316 µM (active),0.316 µM (active),–,–,0.199 µM (active),–,–,0.355 µM (active),0.0497 µM (active),-5.21
c1ccc(-c2csc(N3CCOCC3)n2)cc1,inactive,inactive,inactive,–,–,inactive,inactive,inactive,inactive,inactive,inactive,–,–
CN(c1ccccc1CNc1nc(Nc2ccc3c(c2)CC(=O)N3)ncc1C(F)(F)F)S(C)(=O)=O,6.31 µM (active),–,20 µM (active),15.8 µM (active),–,–,8.91 µM (active),15.8 µM (active),–,inactive,25.1 µM (active),–,–
CN(C)c1ccc2c(c1)OC(N)=C(C#N)C2c1cccc(C(F)(F)F)c1 (stereo not given),0.631 µM (active),–,1 µM (active),0.501 µM (active),–,0.282 µM (active),1.41 µM (active),0.178 µM (active),–,0.251 µM (active),0.316 µM (active),–,–
C=C(C)C(=O)OC1C(OC(C)=O)/C(C=O)=C\CC/C(CO)=C/C2OC(=O)C(=C)C21 (stereo not given),inactive,inactive,–,inactive,–,inactive,inactive,inactive,inactive,–,inactive,–,–

# Reference: PubChem BioAssay (NCATS)
